Data on 9 compounds can be found in PubChem BioAssay (NCI).

A short description of assay [1]: NCI Yeast Anticancer Drug Screen. Data for the rad50 strain (AID 155).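 Also: 0% = growth of vehicle-only cultures of the same strain.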 The settings on record: S. cerevisiae rad50 strain growth inhibition, hits give high values. The gist of the method: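 Inhibition values express reduced yeast growth in compound-treated cultures relative to vehicle-treated controls.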
Assay [2] is described as follows: NCI Yeast Anticancer Drug Screen. Data for the mec2-1 strain (AID 157). The settings on record: S. cerevisiae mec2-1 strain, hits give high values. A digest of the protocol: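 Compounds were applied to mec2-1 yeast cells. Their growth was then compared with that of vehicle-treated cultures to give growth inhibition.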
Assay [3] is described as follows: NCI Yeast Anticancer Drug Screen. Data for the sgs1 mgt1 strain (AID 161).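 Also: 0% = growth of cultures given vehicle only.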 The settings on record: S. cerevisiae sgs1 mgt1 strain, hits give high values. A digest of the protocol:
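Yeast cells carrying a defined DNA-repair defect were exposed to test compounds. Growth inhibition was measured relative to vehicle-treated controls.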

The nature of assay [4]: NCI Yeast Anticancer Drug Screen. Data for the cln2 rad14 strain (AID 165).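 Also: 0% = growth equal to vehicle treated cultures.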 The settings on record: S. cerevisiae cln2 rad14 strain, hits give high values. The gist of the method: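 Strain: cln2 rad14 yeast, altered in cell cycle control and DNA damage repair. Read-out: growth inhibition vs vehicle.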
The nature of assay [5]: NCI Yeast Anticancer Drug Screen. Data for the bub3 strain (AID 167). The settings on record: S. cerevisiae bub3 mutant strain, hits give high values. The gist of the method: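 Steps: expose the mutant yeast strain to compound; grow alongside vehicle-treated cultures; measure growth; express inhibition against the vehicle cultures.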
Assay [6] is described as follows: NCI Yeast Anticancer Drug Screen. Data for the mlh1 rad18 strain (AID 175). The settings on record: S. cerevisiae mlh1 rad18 strain growth inhibition, hits give high values. A digest of the protocol:
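A repair-deficient yeast strain is exposed to test compound, and growth is scored relative to vehicle-treated controls.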

[7] abbreviates: at 5.0 µM (retest, dose inferred, filed as 0.5).
Setting [8] is: at 50.0 µM (retest, dose inferred, filed as 5.0).

About 79,000 compounds went through this panel and 15% of them were active in at least one assay; those are over-represented in the sample as a whole. Values without a mark were called inactive. The source made the active and inactive calls. Rule as the data show it: active = growth inhibition above about 70%; inactive = the rest.

On to `CN(C)CCSCCN1c2ccccc2Sc2ccc(Cl)cc21`, for which the growth inhibition in assay [1] (setting [7]) is -5%; in assay [1] (setting [8]), 99% (active); in assay [1] (at 50.0 µM), 57.5%; in assay [2] (setting [7]) it was -2%; in assay [2] (setting [8]) it was 99% (active); in assay [2] (at 50.0 µM) it was 99.7% (active). For the same compound, the growth inhibition was -16% in assay [3] (setting [7]); 99% (active) in assay [3] (setting [8]); 98.6% (active) in assay [3] (at 50.0 µM); -8% in assay [4] (setting [7]); 99% (active) in assay [4] (setting [8]); 99% (active) in assay [4] (at 50.0 µM). The growth inhibition in assay [5] (setting [7]) was 4%; in assay [5] (setting [8]), 99% (active); in assay [5] (at 50.0 µM), 99.2% (active); in assay [6] (setting [7]), 5%; in assay [6] (setting [8]) it was 99% (active); in assay [6] (at 50.0 µM) it was 99.5% (active).
For `O=C1CSC(c2ccc(Cl)cc2)N1c1ccc(-c2ccc(-n3c(-c4ccccc4)nc4ccccc4c3=O)cc2)cc1` (configuration not stated), the growth inhibition in assay [1] (setting [7]) is -6%; in assay [1] (setting [8]) it was 84% (active); in assay [1] (at 50.0 µM), 69.4%; in assay [2] (setting [7]) it was 2%; in assay [2] (setting [8]), 63%; in assay [2] (at 50.0 µM) it was 47.2%. Further, the growth inhibition in assay [3] (setting [7]) is 9%; in assay [3] (setting [8]), 65%; in assay [3] (at 50.0 µM), 84.2% (active); in assay [4] (setting [7]) it was -11%; in assay [4] (setting [8]), 50%; in assay [4] (at 50.0 µM), 26.9%. Moreover, the growth inhibition in assay [5] (setting [7]) was -4%; in assay [5] (setting [8]), 95% (active); in assay [5] (at 50.0 µM), 84.8% (active); in assay [6] (setting [7]), -10%; in assay [6] (setting [8]), 94% (active); in assay [6] (at 50.0 µM), 87.5% (active).
As for `COc1ccccc1C1C(Cl)C(=O)N1n1cnc2ccccc2c1=O` (configuration not stated), the growth inhibition is -12% in assay [1] (setting [7]); -12% in assay [1] (setting [8]); 83.9% (active) in assay [1] (at 50.0 µM); -29% in assay [2] (setting [7]); 7% in assay [2] (setting [8]); 49.4% in assay [2] (at 50.0 µM). Also, the growth inhibition in assay [3] (setting [7]) is -11%; in assay [3] (setting [8]), 2%; in assay [3] (at 50.0 µM) it was 84.5% (active); in assay [4] (setting [7]) it was 15%; in assay [4] (setting [8]), 16%; in assay [4] (at 50.0 µM), 62.3%. Moreover, the growth inhibition in assay [5] (setting [7]) is 9%; in assay [5] (setting [8]) it was 55%; in assay [5] (at 50.0 µM), 83.2% (active); in assay [6] (setting [7]) it was -5%; in assay [6] (setting [8]) it was -3%; in assay [6] (at 50.0 µM), 76.8% (active).
For `CCOC(=O)c1nc(SC)sc1NC(=O)c1ccccc1Cl`, the growth inhibition in assay [1] (setting [7]) is 1%; in assay [1] (setting [8]), 1%; in assay [1] (at 50.0 µM) it was 19.4%; in assay [2] (setting [7]), -5%; in assay [2] (setting [8]), -5%; in assay [2] (at 50.0 µM), -15.6%. Moreover, the growth inhibition in assay [3] (setting [7]) was 4%; in assay [3] (setting [8]) it was 4%; in assay [3] (at 50.0 µM) it was 77.8% (active); in assay [4] (setting [7]), -13%; in assay [4] (setting [8]), -13%; in assay [4] (at 50.0 µM) it was 27.8%. The growth inhibition in assay [5] (setting [7]) was -14%; in assay [5] (setting [8]), -14%; in assay [5] (at 50.0 µM), 30.4%; in assay [6] (setting [7]) it was -5%; in assay [6] (setting [8]) it was -5%; in assay [6] (at 50.0 µM), -8.2%.
Regarding `NC(=S)N/N=C/c1ccc([N+](=O)[O-])o1`, the growth inhibition was 11% in assay [1] (setting [7]); 27% in assay [1] (setting [8]); 66% in assay [1] (at 50.0 µM); 3% in assay [2] (setting [7]); 14% in assay [2] (setting [8]); 43.7% in assay [2] (at 50.0 µM). The growth inhibition in assay [3] (setting [7]) is 4%; in assay [3] (setting [8]) it was 24%; in assay [3] (at 50.0 µM) it was 65.2%; in assay [4] (setting [7]), -3%; in assay [4] (setting [8]), 2%; in assay [4] (at 50.0 µM), 13.7%. Further, the growth inhibition is 10% in assay [5] (setting [7]); 45% in assay [5] (setting [8]); 24.2% in assay [5] (at 50.0 µM); 13% in assay [6] (setting [7]); 43% in assay [6] (setting [8]); 75.3% (active) in assay [6] (at 50.0 µM).
On to `O=C(CC(=O)c1cccnc1)c1cccnc1`, for which the growth inhibition is 6% in assay [1] (setting [7]); 98% (active) in assay [1] (setting [8]); 98.8% (active) in assay [1] (at 50.0 µM); 9% in assay [2] (setting [7]); 98% (active) in assay [2] (setting [8]); 98% (active) in assay [2] (at 50.0 µM). The growth inhibition in assay [3] (setting [7]) was 7%; in assay [3] (setting [8]), 98% (active); in assay [3] (at 50.0 µM) it was 98.5% (active); in assay [4] (setting [7]) it was 5%; in assay [4] (setting [8]), 98% (active); in assay [4] (at 50.0 µM) it was 76.7% (active). The growth inhibition in assay [5] (setting [7]) was 8%; in assay [5] (setting [8]), 98% (active); in assay [5] (at 50.0 µM), 97.7% (active); in assay [6] (setting [7]) it was 7%; in assay [6] (setting [8]), 98% (active); in assay [6] (at 50.0 µM), 99% (active).
As for `CCOC(=O)/C(=C\c1ccc([N+](=O)[O-])cc1)C(C)=O`, the growth inhibition in assay [1] (setting [7]) was 46%; in assay [1] (setting [8]) it was 99% (active); in assay [1] (at 50.0 µM) it was 92.8% (active); in assay [2] (setting [7]), 39%; in assay [2] (setting [8]), 99% (active); in assay [2] (at 50.0 µM) it was 94.7% (active). The growth inhibition was 25% in assay [3] (setting [7]); 98% (active) in assay [3] (setting [8]); 92.5% (active) in assay [3] (at 50.0 µM); 17% in assay [4] (setting [7]); 98% (active) in assay [4] (setting [8]); 87.1% (active) in assay [4] (at 50.0 µM). The growth inhibition in assay [5] (setting [7]) was 40%; in assay [5] (setting [8]), 99% (active); in assay [5] (at 50.0 µM) it was 92.4% (active); in assay [6] (setting [7]), 30%; in assay [6] (setting [8]) it was 99% (active); in assay [6] (at 50.0 µM), 91.8% (active).
As for `COc1ccc(CNC(C#N)c2ccccc2)cc1OC` (configuration not stated), the growth inhibition in assay [1] (setting [7]) was 7%; in assay [1] (setting [8]), -2%; in assay [1] (at 50.0 µM), 99% (active); in assay [2] (setting [7]), 2%; in assay [2] (setting [8]), -3%; in assay [2] (at 50.0 µM) it was 99.7% (active). The growth inhibition in assay [3] (setting [7]) was 3%; in assay [3] (setting [8]), -2%; in assay [3] (at 50.0 µM) it was 99.7% (active); in assay [4] (setting [7]), 5%; in assay [4] (setting [8]), -3%; in assay [4] (at 50.0 µM), 99.5% (active). Further, the growth inhibition in assay [5] (setting [7]) is 1%; in assay [5] (setting [8]), -4%; in assay [5] (at 50.0 µM) it was 99.6% (active); in assay [6] (setting [7]) it was 2%; in assay [6] (setting [8]), -5%; in assay [6] (at 50.0 µM), 99.5% (active).
With `NC(=O)NOCC1NC(=O)NC1=O` (configuration not stated), the growth inhibition in assay [1] (setting [7]) is -24%; in assay [1] (setting [8]), -4%; in assay [1] (at 50.0 µM), -4.95%; in assay [2] (setting [7]) it was -10%; in assay [2] (setting [8]) it was -13%; in assay [2] (at 50.0 µM), -13.1%. In addition, the growth inhibition in assay [3] (setting [7]) was -16%; in assay [3] (setting [8]), -10%; in assay [3] (at 50.0 µM), -21.4%; in assay [4] (setting [7]), 8%; in assay [4] (setting [8]) it was -2%; in assay [4] (at 50.0 µM), -11.1%. The growth inhibition in assay [5] (setting [7]) was -3%; in assay [5] (setting [8]) it was -3%; in assay [5] (at 50.0 µM), -21.8%; in assay [6] (setting [7]), 1%; in assay [6] (setting [8]) it was 8%; in assay [6] (at 50.0 µM), -16.3%.
